# A selection: hits, their analogues and other compounds. The true share with any hit is near 19%.
# IL1B secr inh = qHTS for Inhibitors of Inflammasome Signaling: IL-1-beta AlphaLISA Primary Screen; activity change, % at 57.5 µM; AID 743279, 2014; THP-1 LPS/ATP IL-1B secretion, AlphaLISA, 16 h; active compounds read low; actives 4.7% (n = 360,000); in the data active = activity change below about -50%; inconclusive = mostly about -30% to -49%; note: % is set by controls: 0 for no effect and ±100 for the full control effect
#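 Secreted IL-1B measured by AlphaLISA bead assay after 16 h compound exposure of THP-1 cells; compounds (final up to 57.5 uM) added 1 h before LPS (250 ng/mL) and ATP (1.25 mM) stimulation; lower signal means less secretion.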
# DT40 TDP1 CPT = qHTS for Inhibitors of human tyrosyl-DNA phosphodiesterase 1 (TDP1): qHTS in cells in presence of CPT; Potency, µM (top dose mostly 46.2 µM), for the others: at the highest dose activity change, negative = growth inhibition, usual class: inhibitors; chicken DT40 Tdp1-/-;hTDP1 cells + 20 nM CPT, ATP luminescence, 48 h; AID 686979, 2013; actives 12% (n = 420,000); note: potency is the fitted concentration of half-maximal effect; % is set by controls: 0 for no effect and ±100 for the full control effect; nearly all actives have a fitted effect of over 55% in size
#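 Chicken DT40 Tdp1-/- cells stably complemented with human TDP1 were seeded at 400 cells/well in medium containing 20 nM camptothecin, exposed to pin-transferred compounds, and grown at 37 °C for at least 48 hr. Viability was read as ATP luminescence.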
# HepG2 tox = qHTS for Inhibitors of TGF-b: Cytotox Counterscreen | Potency, µM (highest dose often 46.1 µM), without a hit: at the top dose activity change, negative = cytotoxicity, usual class: cytotoxic | actives 0.76% (n = 410,000) | HepG2 CAGA-GFP viability, ATP luminescence, 18 h; note: potency is the fitted concentration of half-maximal effect
#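 HepG2 CAGA-GFP cells (1000/well, DMEM with 1% FBS) received compound, then TGF-beta at 500 pg/mL final, and were incubated 18 hours at 37 degrees C. Viability was read by CellTiter-Glo luminescence. Media-only wells were set as complete cell-killing and DMSO as no toxicity.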
# DT40 TDP1 no CPT = qHTS for Inhibitors of human tyrosyl-DNA phosphodiesterase 1 (TDP1): qHTS in cells in absence of CPT | actives 15% (n = 420,000) | Potency, µM (doses to about 46.2 µM), inactives show at the top dose activity change, negative = growth inhibition, most hits filed as inhibitors | AID 686978, 2013 | DT40 Tdp1-/- hTDP1 cells, no CPT, ATP luminescence, 48 h; note: potency is the fitted concentration of half-maximal effect; % is set by controls: 0 for no effect and ±100 for the full control effect; nearly all actives have a fitted effect of over 55% in size
#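 Growth of hTDP1-complemented DT40 Tdp1-knockout cells is measured by ATP luminescence after at least 48 hr compound exposure at 37 °C, with DMSO substituting for the 20 nM CPT used in the parallel screen.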
# TGFb SMAD3 inh = qHTS for Inhibitors of TGF-b; HepG2 CAGA-GFP TGF-b/SMAD3 reporter, GFP fluorescence, 18 h; TGF-beta stimulated, 500 pg/mL final; Potency, µM (titrated, usually from 46.1 µM), inactives show at the highest dose activity, negative = inhibition, hits mostly inhibitors; actives 1.2% (n = 410,000); AID 588855, 2011; note: potency is the fitted concentration of half-maximal effect; % is set by controls: 0 for no effect and ±100 for the full control effect; nearly all actives have a fitted effect of over 65% in size
#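 TGF-beta reporter screen: HEPG2 CAGA-GFP, 1% FBS, 500 pg/mL TGF-beta final, 18 h; per-cell GFP summed per well; curves fitted and categorized by class.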
# TDP1 block = qHTS Assay for Inhibitors of Tyrosyl-DNA Phosphodiesterase (TDP1) | Tyrosyl-DNA phosphodiesterase 1 (Homo sapiens), Q9NUW8 | recombinant TDP1, AlphaScreen DNA substrate cleavage | Potency, µM (top dose mostly 130 µM), for inactives: at the top dose activity change, negative = inhibition, most hits filed as inhibitors | actives 0.28% (n = 350,000) | AID 485290, 2010; note: potency is the fitted concentration of half-maximal effect; % is set by controls: 0 for no effect and ±100 for the full control effect; nearly all actives have a fitted effect of over 40% in size
# Target sequence (Q9NUW8 whole entry, looked up): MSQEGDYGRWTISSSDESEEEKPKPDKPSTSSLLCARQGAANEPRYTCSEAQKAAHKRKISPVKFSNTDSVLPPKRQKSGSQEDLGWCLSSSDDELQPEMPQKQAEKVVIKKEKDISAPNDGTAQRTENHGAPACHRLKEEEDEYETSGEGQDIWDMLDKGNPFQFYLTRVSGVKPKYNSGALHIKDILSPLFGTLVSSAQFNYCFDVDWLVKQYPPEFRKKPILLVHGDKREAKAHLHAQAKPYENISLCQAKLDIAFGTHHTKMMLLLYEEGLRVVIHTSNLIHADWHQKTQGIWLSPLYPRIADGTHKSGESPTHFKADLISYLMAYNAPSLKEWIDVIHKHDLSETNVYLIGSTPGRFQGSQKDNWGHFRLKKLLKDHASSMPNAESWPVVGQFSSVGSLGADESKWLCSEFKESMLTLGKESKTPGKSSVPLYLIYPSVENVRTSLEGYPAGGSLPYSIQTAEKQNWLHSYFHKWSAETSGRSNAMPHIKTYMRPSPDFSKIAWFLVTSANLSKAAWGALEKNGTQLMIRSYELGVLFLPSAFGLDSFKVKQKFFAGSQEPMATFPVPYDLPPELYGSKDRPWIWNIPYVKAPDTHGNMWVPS
#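 Compounds were preincubated with Tdp1 (1 nM final) for 15 min at room temperature before substrate (15 nM final) started a 5 min reaction; beads (10 ug/ml final) were then added for 10 min before AlphaScreen detection.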
# Starred values were filed as active, the others as inactive; ? = inconclusive; / = no result shown; [ ] = dose if it differs, or a comment. Unless noted, calls come from the whole dose curve; as a rule, active = well fitted curve in the direction sought with a large enough effect; inconclusive = small, poorly fitted or top-dose-only effect, or another doubt; inactive = no such curve, though single readings can be large; an effect the other way counts as inactive or inconclusive.
SMILES,IL1B secr inh,DT40 TDP1 CPT,HepG2 tox,DT40 TDP1 no CPT,TGFb SMAD3 inh,TDP1 block
C#CC[N+]1(CC#Cc2cccc(C)c2)CCCCC1,11.5,2.59µM*,0.0%,2.31µM*,-0.3%,7.9%
O=C(N/N=C/c1ccccc1O)c1cc[n+]([O-])cc1,42.3,14.6µM*,-13.3%,29.1µM*,-6.4%,8.0%
COc1ccc(-c2nc(NC(=O)c3c(C)noc3C)sc2C)cc1,0.5,10.3µM*,-14.4%,20.6µM*,0.0%,4.1%
Cc1cccc(N2CCN(CCNC(=O)Nc3ccc(Cl)cc3)CC2)c1C,/,13µM*,-4.1%,13µM*,?,7.5%
COCc1ccc(C(=O)N2CCOc3c(cc(-c4cc(C)c5cccc(OC)c5n4)cc3OC)C2)o1,/,13.5%[9.04 µM],/,-7.6%,/,/
COc1cc(=O)n2c(c1C(=O)NCc1ccco1)CCN(Cc1c(F)cccc1F)CC2,/,-7.0%,/,-7.2%,/,/
Cc1cc(OC(C)C(=O)Nc2ccncc2)ccc1Cl (stereo not drawn),19.6,13µM*,-75.9%,23.1µM*,?,3.8%
COc1ccccc1C(=O)Oc1c(Sc2ccccc2)c(C)nn1C(C)(C)C,/,?,-101.4%,14.6µM*,?,-5.9%
CCOC(=O)C1CCN(C(=O)c2ccccc2Oc2ccccc2)CC1,24.7,?,-13.8%,?,-10.9%,0.0%
O=C(O)CSc1nnc(-c2cccs2)n1-c1ccc(Cl)cc1,-7.3,?,3.6%,29.1µM*,17.3%,5.4%
Cc1onc(-c2ccccc2)c1C(=O)N1CCN(c2ncccn2)CC1,5.5,-15.5%,10.3%,-20.6%,17.5%,0.0%
Cc1nnc(SCC(=O)Nc2nsc(-c3ccc(C(C)(C)C)cc3)n2)s1,0.9,-11.0%,-2.6%,-18.8%,16.7%,6.5%
